Test results from PubChem BioAssay (Tox21).
Values joined by “and” are separate entries in the source; they are usually repeats but may differ in a detail not shown here. Equal entries are not always repeated. Records with an inconclusive call do not appear. A call without a number means that no potency is given here. Some structures have more than one record in an assay (separate samples or runs), and their calls can disagree. Active and inactive are the calls of the source. Unless noted, the call rests on the fitted dose curve; in most records, active means well fitted curve in the direction sought with a large enough effect in the repeat runs; inconclusive means weak or mixed curves; inactive means no such curve, though single readings can be large; an effect the other way counts as inactive or inconclusive.

Key:
[1] = qHTS assay to identify small molecule agonists of the hypoxia (HIF-1) signaling pathway (AID 1224846; active means well fitted activation curve with a large enough effect in the signal ratio in the repeat runs, not every such curve was filed as active; the % refers to the signal ratio)
Method in brief: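 Beta-lactamase FRET read-out (CCF4-AM substrate) from ME-180 cells carrying an HRE-driven bla reporter, after 17 hrs compound exposure at 37C/5% CO2. Cells were seeded at 2,000 per well in 0.5% dialyzed FBS medium and preincubated 5 hrs.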

[2] = qHTS assay to identify small molecule agonists of H2AX - cell viability counter screen (AID 1224847; calls by dose curve; further: nearly all actives have a fitted effect of over 30% in size; further: potency means the concentration at half of the fitted maximal effect)
Method in brief: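 Read-out: CellTiter-Glo luminescence, 30 min RT. Cells: wild-type CHO-K1, 1000/well, 10% FBS, plated overnight at 37C. Treatment: 15 concentrations, 3 hr, 37C, 0.76% DMSO.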

[3] = qHTS RealTime-Glo MT Cell Viability Assay in HepG2 cells - 24 hour (AID 1224867); further: nearly all actives have a fitted effect of over 50% in size; further: potency means the concentration at half of the fitted maximal effect
Method in brief: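 HepG2 suspension premixed with RealTime-Glo reagents is plated at 600 cells per well and left 5 h at 37 C/5% CO2. Compounds in DMSO then go in, and bioluminescence reflecting viable cell number is recorded over 40 h.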

[4] = qHTS RealTime-Glo MT Cell Viability Assay in HEK293 cells - 32 hour (AID 1224868); further: nearly all actives have a fitted effect of over 50% in size; further: potency means the concentration at half of the fitted maximal effect
Method in brief: (§1)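 Reads taken at 0, 8, 16, 24, 32 and 40 h from the same wells. HEK293 cells (600/well) carried RealTime-Glo reagents from seeding, with compound added after a 5 h settle at 37 C.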

[5] = A CellTox Green Cytotoxicity Assay to monitor cytotoxicity in HEK293 cells - 0 hour (AID 1224869); further: nearly all actives have a fitted effect of over 50% in size; further: potency means the concentration at half of the fitted maximal effect
Method in brief: (§2)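 Read-out: fluorescence of a cell-impermeant cyanine dye staining DNA of dead cells, proportional to cytotoxicity. HEK293, 600 cells/well with reagent, compound (23 nL DMSO) added after 5 h; reads at 0, 8, 16, 24, 32, 40 h.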

[6] = qHTS RealTime-Glo MT Cell Viability Assay in HepG2 cells - 40 hour (AID 1224870); further: nearly all actives have a fitted effect of over 50% in size; further: potency means the concentration at half of the fitted maximal effect
Method in brief: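 Real-time viability: cells seeded at 600 per well together with NanoLuc and cell-permeant prosubstrate, compounds added after 5 h incubation. Luminescence tracked at 0, 8, 16, 24, 32 and 40 h of exposure.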

[7] = A CellTox Green Cytotoxicity Assay to monitor cytotoxicity in HEK293 cells - 40 hour (AID 1224871); further: nearly all actives have a fitted effect of over 45% in size; further: potency means the concentration at half of the fitted maximal effect
Method in brief: as §2

[8] = qHTS RealTime-Glo MT Cell Viability Assay in HEK293 cells - 16 hour (AID 1224872); further: nearly all actives have a fitted effect of over 50% in size; further: potency means the concentration at half of the fitted maximal effect
Method in brief: as §1

[9] = qHTS assay to identify small molecule antagonists of the estrogen related receptor (ERR) signaling pathway from Tox21 library (AID 1224848); further: nearly all actives have a fitted effect of over 50% in size; further: potency means the concentration at half of the fitted maximal effect
Method in brief: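 ERR cell line, 2,000 cells/well. 6 h settle, then compound (DMSO) added; 18 h at 37 C; ONE-Glo luminescence after 30 min RT.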

[10] = qHTS assay to identify small molecule agonists of the estrogen related receptor (ERR) signaling pathway from Tox21 library (AID 1224849; calls by dose curve; further: nearly all actives have a fitted effect of over 15% in size); conditions: ERR reporter cell line, ONE-Glo luciferase, 18 h
Method in brief: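 Luminescence readout (ONE-Glo, 30 min RT) after 18 h compound exposure at 37 C of NTP-supplied ERR reporter cells; cells were plated 6 h before compound addition by pin tool.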

Row | SMILES | outcome [1] | Potency [2] | Potency [3] | Potency [4] | Potency [5] | Potency [6] | Potency [7] | Potency [8] | Potency [9] | activity change, positive = activation ([10]; at 42.5 µM (top of the series)) | activity change, positive = activation ([10]; at 92.4 µM (top of the series))
1 | CCCCCCn1cc[n+](C)c1 | inactive | inactive | inactive | 19.7 µM (active) [middle of 5 runs] | inactive | inactive and 35.4 µM (active) | inactive |  |  |  | 
2 | COc1ccc(N)cc1 | inactive | inactive | inactive | inactive | inactive | inactive | inactive | inactive |  |  | 
3 | O=C(O)CC(O)(CC(=O)O)C(=O)O |  | inactive | inactive | inactive | inactive | inactive | inactive | inactive |  |  | 
4 | CCCCCCCCCCCCOS(=O)(=O)O | inactive | inactive | inactive | inactive | inactive | inactive |  | inactive |  |  | 
5 | C[N+](C)(C)Cc1ccccc1 | inactive | inactive | inactive | inactive | inactive | inactive | inactive | inactive |  |  | 
6 | CCn1cc[n+](C)c1C | inactive | inactive | inactive | inactive | inactive | inactive | inactive | inactive |  |  | 
7 | CC[N+](CC)(CC)CC | inactive | inactive | inactive | inactive | inactive | inactive | inactive | inactive |  |  | 
8 | CNC | inactive | inactive | inactive | inactive | inactive | inactive | inactive | inactive |  |  | 
9 | Nc1ccc(-c2ccc(N)c(Cl)c2)cc1Cl | inactive | 101 µM (active) | inactive and 49 µM (active) | 12.4 µM (active) and 18.2 µM (active) and 21.9 µM (active) | inactive and 38.9 µM (active) | inactive and 54.9 µM (active) | inactive and 43.6 µM (active) | 24.5 µM (active) |  |  | 
10 | Cc1cc(-c2ccc(N)c(C)c2)ccc1N | inactive | inactive | inactive | inactive | inactive | inactive | inactive | inactive |  |  | 
11 | CCCCCC[n+]1ccccc1 | inactive | inactive | inactive |  | inactive | inactive | inactive | inactive |  |  | 
12 | CC(=O)[O][Hg][c]1ccccc1 |  | 3.16 µM (active) and 5.66 µM (active) and 24.7 µM (active) | 1.72 µM (active) and 1.95 µM (active) and 1.07 µM (active) | 306 nM (active) and 977 nM (active) and 239 nM (active) | inactive | 1.93 µM (active) and 1.95 µM (active) and 1.07 µM (active) | 433 nM (active) and 1.1 µM (active) and 213 nM (active) | 344 nM (active) and 1.1 µM (active) and 268 nM (active) | 2.15 µM (active) and 3.44 µM (active) and 5.96 µM (active) | -71% (inactive) | -80.3% (inactive) and -73.5% (inactive)
13 | Oc1ccccc1-c1ccccc1 | inactive | inactive | inactive | inactive | inactive | inactive | inactive | inactive |  |  | 
14 | CC(=O)O | inactive | inactive | inactive | inactive | inactive | inactive | inactive | inactive |  |  | 
15 | O=C(O)C(Cl)(Cl)Cl | inactive | inactive | inactive | inactive | inactive | inactive | inactive | inactive |  |  | 
16 | CCC[N+]1(C)CCCCC1 | inactive | inactive | inactive | inactive | inactive | inactive and 24.6 µM (active) | inactive | inactive |  |  | 
17 | Oc1cccc2cccnc12 |  | inactive | inactive and 3.47 µM (active) | 20.7 µM (active) and 5.49 µM (active) and inactive | inactive | inactive and 3.09 µM (active) |  | inactive |  |  | 
18 | COP(=O)(OC)C(O)C(Cl)(Cl)Cl (stereo not drawn) |  | inactive | inactive | inactive | inactive | inactive | inactive | inactive | inactive | 0.23% (inactive) | -17% (inactive) and -12.3% (inactive)

Row | SMILES | outcome [1] | Potency [2] | Potency [3] | Potency [4] | Potency [5] | Potency [6] | Potency [7] | Potency [8] | Potency [9] | activity change, positive = activation ([10]; at 42.5 µM (top of the series)) | activity change, positive = activation ([10]; at 92.4 µM (top of the series))
19 | C1CCC(NC2CCCCC2)CC1 | inactive | inactive | inactive | inactive | inactive | inactive | inactive | inactive |  |  | 
20 | C[C@]12CCC(=O)C=C1CC[C@@H]1[C@@H]2CC[C@]2(C)C(=O)CC[C@@H]12 |  | inactive | inactive | 27.1 µM (active) and inactive | inactive | inactive | 48.2 µM (active) and inactive | 24.1 µM (active) and inactive | 42.5 µM (active) and 54.5 µM (active) | -23.4% (inactive) | -46.4% (inactive) and -41% (inactive)
21 | CCCCCCCCCCCCn1cc[n+](C)c1 | inactive |  |  |  | inactive |  |  |  |  |  | 
22 | CCCC[n+]1cccc(C)c1 | inactive | inactive | inactive | inactive | inactive | inactive and 49.6 µM (active) | inactive | inactive |  |  | 
23 | CCCCCCCCCCCCCCCCn1cc[n+](C)c1 | inactive |  | inactive and 49.4 µM (active) and 43.8 µM (active) |  | inactive | inactive and 39.2 µM (active) and 31 µM (active) | inactive and 19.7 µM (active) and 24.6 µM (active) | inactive and 24.8 µM (active) and 24.6 µM (active) |  |  | 
24 | CC(Cl)(Cl)C(=O)O | inactive | inactive | inactive | inactive | inactive | inactive | inactive | inactive |  |  | 
25 | CN(C)[C@@H]1C(=O)C(C(N)=O)=C(O)[C@@]2(O)C(=O)C3=C(O)c4c(O)cccc4[C@@](C)(O)[C@H]3[C@H](O)[C@@H]12 |  | inactive | inactive | inactive | inactive | inactive | inactive | inactive |  |  | 
26 | CCCCCCCCCCCC(=O)O | inactive | inactive | inactive | inactive | inactive | inactive | inactive | inactive |  |  | 
27 | CCCC[n+]1ccccc1 | inactive | inactive | inactive | inactive | inactive | inactive | inactive | inactive |  |  | 
28 | CCCCCCCCCCn1cc[n+](C)c1 | inactive |  | inactive |  | inactive | inactive |  | inactive and 346 nM (active) |  |  | 
29 | O=P1(N(CCCl)CCCl)NCCCO1 (stereo not drawn) |  | inactive | inactive | inactive | inactive | inactive | inactive | inactive | inactive | -7.16% (inactive) | -1.25% (inactive) and 0.0597% (inactive)
30 | CCCCn1cc[n+](C)c1C | inactive | inactive | inactive | inactive | inactive | inactive and 22.1 µM (active) | inactive | inactive |  |  | 
31 | CCCC[N+]1(C)CCCCC1 | inactive | inactive | inactive and 48.8 µM (active) | inactive | inactive | inactive and 30.8 µM (active) | inactive | inactive |  |  | 
32 | O=C(O)COc1ccc(Cl)cc1Cl | inactive | inactive | inactive | inactive | inactive | inactive | inactive | inactive |  |  | 
33 | N#CS |  | inactive | inactive | inactive | inactive | inactive | inactive | inactive |  |  | 
34 | CCCCCCCCCCCCCC[P+](CCCCCC)(CCCCCC)CCCCCC | inactive | 16 µM (active) and 28.6 µM (active) and 4 µM (active) | 9.82 µM (active) and 19.7 µM (active) and inactive | 3.91 µM (active) and 2.47 µM (active) and 1.95 µM (active) | inactive | 11 µM (active) and 22.1 µM (active) and inactive | 13.9 µM (active) and 19.7 µM (active) | 7.8 µM (active) and 8.78 µM (active) |  |  | 
35 | C=CCOC(Cn1ccnc1)c1ccc(Cl)cc1Cl (stereo not drawn) |  | 113 µM (active) and inactive | inactive | 21.9 µM (active) and 38.9 µM (active) | inactive | inactive | 55.1 µM (active) and inactive | 43.8 µM (active) |  |  | 
